Source: the antibiotic and cytotoxicity screens of Wong et al. (2023)
In all, about 39,000 compounds went through this assay and about 3,300 (8.5%) were called active. The full list was thinned out, with actives kept by preference.

What follows are molecules tested on HepG2 (assay: cytotoxicity call (relative viability < 0.9)). Conditions: 10 µM.
In the case of `COc1cccc(OC[C@@H](O)CN(CCO)CCO)c1`, the cytotoxicity call is reported as “inactive”. For `OC[C@@H]1CC[C@@H]2O[C@H](CCc3ccc(C#Cc4ccccc4)cc3)[C@H](n3cc(-c4ccccc4)nn3)C[C@@H]2O1`, the cytotoxicity call was “inactive”. For `COCC(=O)Nc1ccc2c(c1)C(=O)N(C)[C@@H]1CC[C@@H](CC(=O)NCc3ccc(OC)cc3)O[C@H]1CO2`, the cytotoxicity call was “inactive”. For `CO[C@@H]1CN(C)C(=O)c2cc(NS(=O)(=O)c3cn(C)cn3)ccc2OC[C@H](C)N(CC2CC2)C[C@@H]1C`, the cytotoxicity call was “inactive”. `C[C@H]1CN([C@@H](C)CO)C(=O)Cc2cc(NS(=O)(=O)c3ccc(F)cc3)ccc2O[C@@H]1CN(C)Cc1ccncc1` was tested, and the cytotoxicity call was “inactive”. For `COCC(=O)Nc1ccc2c(c1)C(=O)N(C)C[C@@H](OC)[C@H](C)CN(Cc1ccccc1F)[C@H](C)CO2`, the cytotoxicity call was “inactive”. In the case of `Cc1ccc(S(=O)(=O)Nc2ccc3c(c2)C(=O)N([C@H](C)CO)C[C@H](C)[C@@H](CN(C)Cc2ccc4c(c2)OCO4)OCCCC[C@H](C)O3)cc1`, the cytotoxicity call is reported as “inactive”. With `CC(Cc1ccc(O)c(O)c1)(NN)C(=O)O` (configuration not stated) the cytotoxicity call was “active”. For `C[C@@H]1CN([C@@H](C)CO)C(=O)c2cc(NC(=O)Cc3ccccc3)ccc2O[C@@H](C)CCCCO[C@H]1CN(C)CC1CCCCC1`, the cytotoxicity call was “active”. With `Cc1ccc(S(=O)(=O)N(C)C[C@H]2Oc3c(NC(=O)c4ccncc4)cccc3C(=O)N([C@@H](C)CO)C[C@@H]2C)cc1` the cytotoxicity call was “inactive”. For `C[C@H](CO)N1C[C@H](C)[C@H](CN(C)C(=O)Nc2ccc(C(F)(F)F)cc2)Oc2c(NC(=O)c3ccc(-c4nccs4)cc3)cccc2C1=O`, the cytotoxicity call was “inactive”. With `C[C@H]1CN([C@@H](C)CO)C(=O)Cc2cc(NC(=O)Nc3cccc4ccccc34)ccc2O[C@H]1CN(C)Cc1ccc2c(c1)OCO2` the cytotoxicity call was “inactive”. With `C[C@H]1CCCCO[C@@H](CN(C)CC2CCCCC2)[C@@H](C)CN([C@@H](C)CO)C(=O)c2cc(NC(=O)c3ccccc3)ccc2O1` the cytotoxicity call was “inactive”. With `C[C@@H]1CCCCO[C@@H](CN(C)Cc2ccc(C(F)(F)F)cc2)[C@@H](C)CN([C@H](C)CO)C(=O)c2cc(NC(=O)Nc3ccccc3)ccc2O1` the cytotoxicity call was “inactive”. With `CC(C)NC(=O)N(C)C[C@H]1Oc2ccc(NS(=O)(=O)c3cn(C)cn3)cc2CC(=O)N([C@@H](C)CO)C[C@@H]1C` the cytotoxicity call was “inactive”. With `COc1ccc([Si](C)(C)[C@@H]2[C@@H](CCOC(=O)NCCCCCC(=O)NO)O[C@@]3(C(=O)N(Cc4ccccc4)c4ccc(NC(=O)[C@@H](C)OC(=O)NCCCCCC(=O)NO)cc43)[C@H]2C)cc1` the cytotoxicity call was “inactive”. For `O=C1N[C@@H](c2ccccc2)COCc2cn(nn2)CC[C@@H](Cc2ccc(C(F)(F)F)cc2)C(=O)N[C@@H](c2ccccc2)COCc2cn(nn2)CC[C@H]1Cc1ccc(C(F)(F)F)cc1`, the cytotoxicity call was “inactive”. In the case of `COCC(=O)N1CC[C@@H]2N(S(C)(=O)=O)CC[C@@]2(C(=O)N2CCOCC2)CC1`, the cytotoxicity call is reported as “inactive”. With `COc1ccc(NC(=O)Nc2ccc3c(c2)C(=O)N([C@@H](C)CO)C[C@H](C)[C@@H](CN(C)Cc2ccc(C(F)(F)F)cc2)O3)cc1` the cytotoxicity call was “active”. `Brc1cccc2ocnc12` was tested, and the cytotoxicity call was “inactive”. For `C[C@H]1CN([C@@H](C)CO)C(=O)c2cc(NS(=O)(=O)c3ccc(Cl)cc3)ccc2O[C@H]1CN(C)Cc1ccc(C(F)(F)F)cc1`, the cytotoxicity call was “inactive”. `Cc1noc(C)c1S(=O)(=O)Nc1ccc2c(c1)C(=O)N([C@@H](C)CO)C[C@H](C)[C@H](CN(C)S(=O)(=O)c1ccc(Cl)cc1)O2` was tested, and the cytotoxicity call was “inactive”. For `Cc1noc(C)c1S(=O)(=O)Nc1ccc2c(c1)CC(=O)N([C@@H](C)CO)C[C@@H](C)[C@@H](CN(C)Cc1ccc(Oc3ccccc3)cc1)O2`, the cytotoxicity call was “active”. `C[C@@H]1CCCCO[C@H](CN(C)Cc2ccccc2)[C@@H](C)CN([C@H](C)CO)C(=O)c2cc(NC(=O)Nc3cccc4ccccc34)ccc2O1` was tested, and the cytotoxicity call was “inactive”. `C[C@@]1(F)[C@H](O)[C@@H](CO)O[C@H]1n1ccc(N)nc1=O` was tested, and the cytotoxicity call was “inactive”. For `C[C@@H]1CN([C@@H](C)CO)C(=O)c2cc(NS(=O)(=O)c3ccc(F)cc3)ccc2O[C@H]1CN(C)Cc1ccc(Cl)c(Cl)c1`, the cytotoxicity call was “inactive”. For `C[C@@H]1CCCCO[C@H](CN(C)S(=O)(=O)c2ccc(F)cc2)[C@@H](C)CN([C@H](C)CO)C(=O)c2cc(NS(=O)(=O)c3ccc(Cl)cc3)ccc2O1`, the cytotoxicity call was “inactive”. In the case of `Cc1noc(C)c1NC(=O)Nc1ccc2c(c1)C(=O)N([C@H](C)CO)C[C@@H](C)[C@H](CN(C)C(=O)Nc1ccc(C(F)(F)F)cc1)OCCCC[C@H](C)O2`, the cytotoxicity call is reported as “inactive”. `C[C@H](CO)N1C[C@H](C)[C@H](CN(C)Cc2ccc(C(=O)Nc3ccccc3N)cc2)Oc2c(NC(=O)c3ccc(-c4nccs4)cc3)cccc2C1=O` was tested, and the cytotoxicity call was “inactive”. `O=C(C[C@@H]1CC=CCCC(=O)OC[C@@H](Cc2c[nH]c3ccccc23)NC1=O)N[C@H](CO)Cc1ccccc1` was tested, and the cytotoxicity call was “inactive”. With `C[C@@H]1CN([C@@H](C)CO)C(=O)c2cc(NC(=O)Nc3cccc4ccccc34)ccc2O[C@@H](C)CCCCO[C@H]1CN(C)CC1CCCCC1` the cytotoxicity call was “active”. In the case of `C[C@@H]1CN([C@H](C)CO)S(=O)(=O)c2ccc(C#Cc3ccncc3)cc2O[C@@H]1CN(C)C(=O)c1ccncc1`, the cytotoxicity call is reported as “active”. `COc1ccc(S(=O)(=O)Nc2ccc3c(c2)C(=O)N([C@H](C)CO)C[C@@H](C)[C@H](CN(C)Cc2ccc(-c4ccccc4)cc2)O3)cc1` was tested, and the cytotoxicity call was “inactive”. For `O=C(C1=C[C@@H](C2CC2)C[C@@H](OCc2ccc(CO)cc2)O1)N1CCN(Cc2ccc3c(c2)OCO3)CC1`, the cytotoxicity call was “inactive”. In the case of `COc1ccc(CN(C)C[C@@H]2Oc3ccc(NC(=O)Nc4ccc(C(F)(F)F)cc4)cc3C(=O)N([C@@H](C)CO)C[C@@H]2C)cc1`, the cytotoxicity call is reported as “active”. In the case of `C[C@@H]1CN([C@H](C)CO)C(=O)c2cc(NS(=O)(=O)c3ccc(Cl)cc3)ccc2O[C@H]1CN(C)Cc1ccc(Cl)c(Cl)c1`, the cytotoxicity call is reported as “inactive”. For `CO/N=C1\CN(c2nc3c(cc2F)c(=O)c(C(=O)O)cn3C2CC2)C[C@@H]1CN`, the cytotoxicity call was “inactive”. `C[C@H]1CN([C@@H](C)CO)C(=O)c2cccc(NS(=O)(=O)c3ccc(Cl)cc3)c2O[C@H]1CN(C)Cc1ccc(C(=O)Nc2ccccc2N)cc1` was tested, and the cytotoxicity call was “inactive”. For `C[C@@H]1CN([C@H](C)CO)C(=O)c2cccc(NS(C)(=O)=O)c2O[C@@H]1CN(C)C(=O)Nc1ccc2c(c1)OCO2`, the cytotoxicity call was “inactive”. For `COc1ccc(NC(=O)N(C)C[C@@H]2OCCCC[C@H](C)Oc3ccc(NS(=O)(=O)c4ccc(OC)cc4)cc3C(=O)N([C@H](C)CO)C[C@H]2C)cc1`, the cytotoxicity call was “inactive”. For `Cc1cc(-c2cc(OC(=O)c3ccccc3)ccc2Cl)cc2nnc(Nc3ccc(OCCN4CCCC4)cc3)nc12`, the cytotoxicity call was “inactive”. For `COc1ccc(CN(C)C[C@@H]2OCCCC[C@@H](C)Oc3ccc(NC(=O)Nc4ccc(OC)cc4)cc3C(=O)N([C@@H](C)CO)C[C@H]2C)cc1`, the cytotoxicity call was “inactive”. With `COC(=O)c1cc(=O)n2ccccc2c1C#N` the cytotoxicity call was “inactive”. In the case of `Cc1noc(C)c1NC(=O)N(C)C[C@H]1OCCCC[C@@H](C)Oc2ccc(NC(=O)NC3CCCCC3)cc2C(=O)N([C@@H](C)CO)C[C@H]1C`, the cytotoxicity call is reported as “inactive”. In the case of `C[C@H](CO)N1C[C@H](C)[C@@H](CN(C)S(=O)(=O)c2ccccc2)Oc2c(NC(=O)C3CC3)cccc2C1=O`, the cytotoxicity call is reported as “inactive”.
